Results on 24 molecules are retold here after PubChem BioAssay AID493169 (National Center for Advancing Translational Sciences (NCATS), 2011).

Inconclusive results are not listed. Unmarked numbers belong to inactive results. Activity calls are given as the source filed them. Calls follow the shape of the dose curve; as a rule, active = well fitted inhibition curve with a large enough effect; inconclusive = small, poorly fitted or top-dose-only effect; inactive = flat fitted curve, though single readings scatter.
% is scaled to controls: 0 for no effect and ±100 for the full control effect; potency is read from the fitted curve at half-maximal effect.

The nature of this test: CHOP2 Reporter Counterscreen Assay for Inhibitors of Ubiquitin-specific Protease USP2a.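 Also: activated enterokinase alone at 50 pM in a cell-free format rather than USP2a or CHOP2; nearly all actives have a fitted effect of over 55% in size.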 Particulars: purified enterokinase, fluorogenic substrate, 485/531 nm; series mostly up to 38.3 µM; activity change, negative = inhibition: at the top concentration. In a few lines: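 Fluorescence (485/531 nm) read 10 min after adding 25nM reporter substrate to 50 pM activated EK preincubated 30 min RT with compound; Tris pH 8.0/CaCl2/CHAPS buffer. Data normalized to buffer-alone inhibition; concentration-response curves fitted.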
For `COC(=O)CSc1nc2c(c(-c3ccco3)c1C#N)CCCC2`, the “activity change, negative = inhibition” value is 4.87%.
As to `CC1CC(C)CN(C(=O)CSc2nnc(-c3ccc(Cl)cc3)o2)C1` (centres undefined), the “activity change, negative = inhibition” value is 3.09%.
Same read-out and setting: the result for `c1ccc(-c2nc3nc4ccccc4nc3n2Cc2ccco2)cc1` reads 3.7%; that for `Cc1cc(C)n2cc(CSc3nnnn3-c3ccccc3C)nc2n1`, 1.35%.
With `CC(C)n1nc(C(=O)Nc2ccccc2N2CCOCC2)c2ccccc2c1=O`, the “activity change, negative = inhibition” value was 2.45%.
Take `CCOc1ccc2[nH]c(=O)c(CN(Cc3cccs3)Cc3nnnn3C(C)(C)CC)cc2c1`: the “activity change, negative = inhibition” value is -1.12%.
Consider `Cc1ccc(C(=O)C(=S)N2CCOCC2)cc1`, for which the “activity change, negative = inhibition” value is 2.32%.
As to `O=C1CS/C(=C/C(=O)c2ccccc2)N1`, the “activity change, negative = inhibition” value is 0.0345%.
Regarding `FC(F)Sc1ccc(NC(=S)NC2CCCCC2)cc1`, the “activity change, negative = inhibition” value is -0.892%.
Same read-out and setting: the figure for `O=C(NC1CCCCC1)C(c1ccco1)N(Cc1ccco1)C(=O)c1ccco1` (centres undefined) is -14.8%; for `CCc1nnc(NC(=O)CSc2nccn2-c2cccc(C)c2)s1` it is -0.253%.
Same read-out and setting: the result for `Cc1noc(/C=C/NCc2cccnc2)c1S(=O)(=O)N(C)CC(=O)N1CCc2ccccc21` reads -1.33%; that for `CC(C)(C)NC(=O)CSc1nc(O)cc(=O)n1-c1ccccc1F`, 7.8%.
Same read-out and setting: the result for `CC(C)CCn1c(CN2CCN(C(=O)c3ccco3)CC2)nc2c1c(=O)n(C)c(=O)n2C` reads 12.8%.
Take `Cc1cccc2c1N(CCCOc1ccc(C(C)(C)C)cc1)C(=O)C2=O`: the “activity change, negative = inhibition” value was -1.62%.
Turning to `COc1cc2c(ccc3cc(OC)c(OC)c(O)c32)cc1O`, the Potency was 5.62 µM (active).
In the case of `CC(=O)c1cccc(NC(=O)C(C)OC(=O)c2cc(=O)[nH]c3ccccc23)c1` (centres undefined), the Potency was 1 µM (active).
On to `C/C(Cn1nnc2ccccc21)=N\OC(=O)c1ccccc1C`, for which the “activity change, negative = inhibition” value was 3.79%.
On to `Cc1ccc(/C=C/S(=O)(=O)N2CCC(C(=O)O)CC2)cc1`, for which the “activity change, negative = inhibition” value was 0.0087%.
The same measure, in the same setting: the figure for `COc1ccc(/C=C\C(=O)O[C@@H]2C(O)C(O[C@@H]3OC(C)[C@H](O[C@@H]4OCC(O[C@H]5O[C@H](CO)[C@@H](O)C(O)C5O)C(O)C4O)C(O)C3O)[C@H](OC(=O)[C@]34CCC(C)(C)C[C@@H]3C3=CCC5[C@@]6(C)CC(O)C(O[C@@H]7OC(CO)C(O)[C@H](O)[C@H]7O)[C@@](C)(C(=O)O)C6CC[C@@]5(C)[C@]3(CO)CC4)O[C@H]2C)cc1` (some centres undefined) is -14.4%; for `Cn1c(C(=O)NCCCN2CCN(c3ccccc3F)CC2)cc2c(=O)n(C)c3ccccc3c21` it is 2.44%; for `CCn1c(COc2ccccc2)nnc1SCC(=O)CC(=O)Nc1ccccc1OC` it is -12.8%.
The same measure, in the same setting: the result for `COc1ccc(S(=O)(=O)N2CCCC2C(=O)NCc2cccs2)cc1` (centres undefined) reads 4.72%; that for `Cc1ccc(Cn2nnc3c(=O)[nH]c(C4CCN(S(=O)(=O)Cc5ccccc5)CC4)nc32)cc1`, 3.17%.
